In PubChem BioAssay (EPA / NIEHS):
Calls of active or inactive are those of the source. How the source made its calls: active means hit-call score of the fitted dose curve at least 0.9, where 1 is the maximum; inactive means score below 0.9.

read-out: Bcl-2 (BAD) gene, BAD (gene 572); test: LTEA_HepaRG_BAD: Life Technologies and Expression Analysis (LTEA) Assay for Bcl-2 (BAD) gene using HepaRG (AID 2283469); conditions: mRNA level, 48 h; actives raise or lower the signal
Description: LTEA_HepaRG is a cell based, multiplexed-readout assay that uses HepaRG, a human liver cell line, with measurements taken at 48 hours after chemical dosing on a 96-well plate.LTEA_HepaRG_BAD is one of 102 assay component(s) measured in the LTEA HepaRG cell culture assay. It is a marker of Cell proliferation, survival, death.Data from the assay component LTEA_HepaRG_BAD was analyzed into 1 endpoint. This assay endpoint, LTEA_HepaRG_BAD, was analyzed with bidirectional fitting relative to DMSO as the negative control and baseline of activity. Using a type of inducible reporter, measures of mRNA induction for gain or loss-of-signal activity can be used to understand regulation of transcription factor activity. To generalize the intended target to other relatable targets, this assay endpoint is annotated to the cell cycle intended target family, where the subfamily is Cell proliferation, survival, death.
A total of 1060 chemcials from the ToxCast library were tested in eight-point concentration-response experiments. Cell culture and cytotoxicity assays were conducted at Thermo Fisher Scientific's Custom Services facility (Madison, WI). A single lot of human HepaRG cells (Thermo Fisher Scientific, Frederick, MD) was used for the cell culture experiments. 96-well format collagen type I coated plates of human HepaRG cells were prepared using established methods. Briefly, cryopreserved HepaRG cells were thawed, plated at a density of approximately 100,000 cells/well in HepaRG Thaw, Plate, and General Purpose media (HPRG770, Thermo Fisher Scientific), and incubated for 48 hours. 0.5% DMSO was selected as vehicle control to balance the requisite need of DMSO in HepaRG cultures to maintain differentiation (for example, baseline metabolism, proportions of hepatocytes vs. cholangiocytes), while enabling further hepatic receptor pathway activation (for example, PXR and CAR) in response to chemical exposure. 48 hours after plating, the culture medium was replaced with HepaRG Serum-Free Incudtion Media. Cells were exposed to each test chemical in duplicate and maintained in CO2 incubators for another 48 hours. Chemical plates were thawed to room temperature and 200x concentrations of treatment groups were prepared. 8-point conentration-reponse curves were made with the highest exposure at 100 uM, followed by half-log dilutions, all in 0.5% DMSO. Each test plate contained variouse controls, induction positive controls (1mM phenobarbital), cytotoxicity positive controls ([…] aflatoxin B1), vehicle controls (0.5% DMSO), and total lysis controls (0.5% DMSO). Cell morphology images were taken using an Essen IncuCyte FLR automated microscope, with six 96-well plates imaged in about 24 minutes. Images were captured and exported and JPEG files. Spent culture media was transfered to black-well plates for the LDH assay, and remaining media was sorted at -80 C for later use. Cells were treated with RLT buffer and frozen until shipped for gene expression analysis. Total RNA was isolated from the cell suspension in 75 uL of Buffer RLT (Qiagen, Germantown, MD 20874) by Quintiles/Expression Analysis (Durham, NC) using a custom isolation procedure. Total RNA from each plate well was transferred to a preamplification plate. Fluidigm's 96.96 Dynamic ArrayTM (Fluidigm, Amsterdam, the Netherlands) technology was used for gene expression analyses by quantitative reverse transcription polymerase chain reaction (qRT-PCR, performed by Quintiles/Expression Analysis, Durham, NC)89. Standard TaqManTM Assays (Applied Biosystems/ThermoFisher Scientific, Foster City, CA) were used to assess the expression of 93 genes selected based on their selectivity and sensitivity to important hepatic receptors known to be modulated by environmental chemicals; importance in human hepatocyte functionality; and hepatotoxicity. […]

| SMILES | outcome | AC50 |
| --- | --- | --- |
| O=C(O)c1cccc(C[C@@H]2COc3ccc(OCc4nc5cc(F)ccc5s4)cc3[C@@H]2O)c1 | inactive | – |
| CC(C)CCCCCCOC(=O)C1CCCCC1C(=O)OCCCCCCC(C)C (stereo not given) | inactive | – |
| O=C1CN(N=Cc2ccc([N+](=O)[O-])o2)C(=O)N1 | inactive | – |
| c1ccc2c(c1)-c1cccc3c1c-2cc1ccccc13 | inactive | – |
| O=C(O)c1ccc2c(c1)nc(C(=O)NC1CCN(C3CC3)CC1)n2Cc1cc(-c2ccc(Cl)s2)on1 | inactive | – |
| COc1cc(C(C)C)c2c(c1)S(=O)(=O)N(COc1cc(=O)n3cccc(OCCN4CCCCC4)c3n1)C2=O | inactive | – |
| CCCCCOC(C)=O | inactive | – |
| CCn1nc(C)c2c1C(=O)NCC(c1ccc(O)cc1)=N2 | inactive | – |
| CCCCCCOC(=O)CC(CC(=O)OCCCCCC)(OC(=O)CCC)C(=O)OCCCCCC | inactive | – |
| COc1cc2c(c(OC)c1OC)-c1ccc(OC)c(=O)cc1[C@@H](NC(C)=O)CC2 | inactive | – |
| OC[C@H]1O[C@@H]2O[C@H]3[C@H](O)[C@@H](O)[C@@H](O[C@H]4[C@H](O)[C@@H](O)[C@@H](O[C@H]5[C@H](O)[C@@H](O)[C@@H](O[C@H]6[C@H](O)[C@@H](O)[C@@H](O[C@H]7[C@H](O)[C@@H](O)[C@@H](O[C@H]1[C@H](O)[C@H]2O)O[C@@H]7CO)O[C@@H]6CO)O[C@@H]5CO)O[C@@H]4CO)O[C@@H]3CO | inactive | – |
| Cn1cc[nH]c1=S | inactive | – |
| CCCOc1ccc(S(=O)(=O)N2CCN(CC)CC2)cc1-c1nc2c(CC)n(Cc3ccccn3)nc2c(=O)[nH]1 | inactive | – |
| COS(C)(=O)=O | inactive | – |
| O=S(=O)(O)c1ccc(N=Nc2c(O)ccc3cc(S(=O)(=O)O)ccc23)cc1 | inactive | – |
| Cn1c(=O)c2[nH]cnc2n(C)c1=O | inactive | – |
| c1ccc2cc3ccccc3cc2c1 | inactive | – |
| NC(=O)N(O)[C@@H]1COc2cc(OCc3ccccc3)ccc21 | inactive | – |
| OC(Cn1cncn1)(Cn1cncn1)c1ccc(F)cc1F | inactive | – |
| CC(C)c1nnc2ccc(-c3ocnc3-c3cc(F)ccc3F)cn12 | inactive | – |

| SMILES | outcome | AC50 |
| --- | --- | --- |
| C=CCc1cc(S(=O)(=O)c2ccc(O)c(CC=C)c2)ccc1O | inactive | – |
| CCCCCCCC/C=C\CCCCCCCC(=O)OC[C@@H](O)[C@H]1OC[C@H](O)[C@H]1O | inactive | – |
| c1ccc(C(O[C@@H]2CCCN(CCc3ccc4c(c3)OCO4)C2)c2ccccc2)cc1 | inactive | – |
| CC1(C)C(=O)N(Cl)C(=O)N1Cl | inactive | – |
| NC(N)=O | inactive | – |
| NNC(=O)c1ccncc1 | inactive | – |
| O=S1(=O)CCCO1 | inactive | – |
| CCCCCCCC1CCC(=O)O1 (stereo not given) | inactive | – |
| CCCCOC(=O)c1ccccc1 | inactive | – |
| OCC(CO)(CO)CO | inactive | – |
| CCN(CC)C(=S)SSC(=S)N(CC)CC | inactive | – |
| OCCOCCOCCO | inactive | – |
| CNC(C)=O | inactive | – |
| CCCCCCCCCCCCCCCCOS(=O)(=O)O | inactive | – |
| CCCc1ccccc1 | inactive | – |
| CCCCCCCCN(C)C | inactive | – |
| Cc1nccn1-c1ccc(Sc2cccc(C3(C(N)=O)CCOCC3)c2)cc1 | inactive | – |
| NC(=O)NN=Cc1ccc([N+](=O)[O-])o1 | – | 0.381 µM (active) |
| CCOC(N)=O | inactive | – |
| CCc1cccc(CC)c1N | inactive | – |
